Data published in PubChem BioAssay (Tox21).
Inconclusive results are not listed. Activity calls are given as the source filed them. Unless noted, calls follow the shape of the full dose curve.

What was measured:
[1] = Nuclear factor erythroid 2-related factor 2/antioxidant responsive element (Nrf2/ARE) small molecule agonists: qHTS cell viability counter screen in human keratinocytes (AID 1919968; active = well fitted curve in the direction sought with a large enough effect in the repeat runs; an effect the other way counts as inactive or inconclusive; also: nearly all actives have a fitted effect of over 55% in size; also: potency is read from the fitted curve at half-maximal effect)
Summary of the method: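 Cytotoxicity was multiplexed with the Nrf2/ARE luciferase assay in the same wells. Stably transfected HaCaT keratinocytes were treated with test compounds for 23 h at 37 C. Cell viability was then measured by CellTiter-Fluor fluorescence.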

[2] = Nuclear factor erythroid 2-related factor 2/antioxidant responsive element (Nrf2/ARE) small molecule agonists: luciferase reporter gene qHTS assay in human keratinocytes (AID 1919969); also: nearly all actives have a fitted effect of over 35% in size; also: potency is read from the fitted curve at half-maximal effect
[3] = biological target: Gonadotropin-releasing hormone receptor (Homo sapiens) (UniProt P30968); assay: Human gonadotropin-releasing hormone receptor (GnRHR) small molecule agonists, calcium flux assay in GnRHR-HEK293 cells (AID 1920063); also: nearly all actives have a fitted effect of over 35% in size
Summary of the method: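 Agonist activity was measured as intracellular calcium flux in HEK293 cells engineered to stably express human GnRHR. After dye loading for 1 hour at 37 C, compounds in DMSO were added and fluorescence was followed for 3 minutes.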

[4] = biological target: KiSS-1 receptor (Homo sapiens) (UniProt Q969F8); assay: Human kisspeptin (KISS1R) small molecule agonists, calcium flux assay in KISS1R-HEK293 cells (AID 1920064; active = well fitted curve in the direction sought with a large enough effect in the repeat runs; an effect the other way counts as inactive or inconclusive)
Summary of the method: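 Agonist activity is monitored as intracellular calcium rise in engineered HEK293 cells carrying human KISS1R. Cells are dye-loaded for 1 h at 37 C before compound addition, and fluorescence is recorded for 3 min.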

[5] = G protein-coupled receptor (GPCR) small molecule agonists, calcium flux assay: HEK293 wild type cell line counter screen (AID 1920065)
Summary of the method: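 Seed cells, incubate 18 h (37 C, 5% CO2); add calcium dye, 1 h at 37 C; pin-transfer compounds, ATP control or DMSO; read fluorescence 480/540 nm each second for 3 min.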

[6] = p53 small molecule agonists, cell-based qHTS assay with human liver microsomes: qHTS cell viability counter screen (AID 1963579); also: nearly all actives have a fitted effect of over 45% in size; also: potency is read from the fitted curve at half-maximal effect
Summary of the method: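 Metabolically activated exposure: compounds, human liver microsomes and NADPH (0.5 mg/mL final apiece) were added to p53RE-bla cells seeded 5 h earlier, left 16 h at 37 C, and then assessed for viability by CellTiter-Glo luminescence.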

[7] = p53 small molecule agonists, cell-based qHTS assay with rat liver microsomes: qHTS cell viability counter screen (AID 1963580); also: nearly all actives have a fitted effect of over 45% in size; also: potency is read from the fitted curve at half-maximal effect
Summary of the method: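 Counter screen for cytotoxicity under metabolic activation: rat liver microsomes and NADPH, 0.5 mg/mL final each, added with compounds to p53RE-bla HCT-116 cells; 16 h at 37 C, then ATP luminescence read.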

[8] = p53 small molecule agonists, cell-based qHTS assay: qHTS cell viability counter screen (AID 1963581); also: nearly all actives have a fitted effect of over 45% in size
Summary of the method: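 Viability was counter-screened in parallel with the p53 agonist reporter by measuring intracellular ATP luminescence in the same HCT-116 p53RE-bla wells after 16 h compound treatment at 37 C.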

[9] = cAMP Responsive Elements (CRE) small molecule antagonists, cell-based qHTS assay (AID 1963591; active = well fitted inhibition curve with a large enough effect in the signal ratio in the repeat runs, not every such curve was filed as active; the % refers to the signal ratio)
Summary of the method: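 Cells (CRE-bla HEK 293T, DMEM with 10% dialyzed FBS and 25 mM HEPES) are seeded and incubated 18 h. Compounds are added with NKH477 agonist at 0.25 uM final for 3 h, then FRET substrate for 2 h.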

[10] = biological target: Beta-2 adrenergic receptor (Homo sapiens) (UniProt P07550); assay: Adrenergic beta2 receptor (ADRB2) small molecule antagonists, cell-based qHTS assay (AID 1963592); also: series mostly up to about 92 µM; nearly all actives have a fitted effect of over 50% in size
Summary of the method: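 Assay format: CHO-ADRB2 cells, 18-20hr seeding at 37C/5% CO2, then compound plus 1nM isoproterenol agonist mix for 0.5hr RT. Homogeneous time-resolved fluorescence cAMP detection after 1hr, expressed as 665/615 nm ratio.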

[11] = biological target: D(2) dopamine receptor (Homo sapiens) (UniProt P14416); assay: Dopamine D2 receptor (DRD2) small molecule agonists, cell-based qHTS assay (AID 1963594); also: nearly all actives have a fitted effect of over 35% in size
Summary of the method: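 HEK293 cells stably expressing DRD2 were cultured 24 h at 37 C, then given Ro20-1724 (0.1 mM final) and compounds for 10 min at room temperature. NKH477 (200nM) was then added for 30 min. cAMP was read by HTRF.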

[12] = biological target: D(2) dopamine receptor (Homo sapiens) (UniProt P14416); assay: Dopamine D2 receptor (DRD2) small molecule antagonists, cell-based qHTS assay (AID 1963595; active = well fitted inhibition curve with a large enough effect in the signal ratio in the repeat runs, with a control signal flat; the % refers to the signal ratio)
Summary of the method: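 Cells were plated and grown for 24 h at 37 °C. Ro20-1724 (0.1 mM final) went in first, then compound for 10 min. NKH477 (200 nM) with quinpirole (12 nM) followed for 30 min at RT, then HTRF detection reagents for 1 h.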

[13] = biological target: 5-hydroxytryptamine receptor 2A (Homo sapiens) (UniProt P28223); assay: 5-hydroxytryptamine receptor 2A (HTR2A) small molecule antagonists, cell-based qHTS assay (AID 1963586); also: nearly all actives have a fitted effect of over 45% in size; also: potency is read from the fitted curve at half-maximal effect
Summary of the method: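 CHO cells stably expressing human HTR2A were plated for 18 h at 37 C, then loaded with calcium dye for 1 h. Compounds were preincubated 5 min at room temperature before DOI (4 nM solution) was added. Kinetic fluorescence was read for 3 min.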

[14] = biological target: 5-hydroxytryptamine receptor 2A (Homo sapiens) (UniProt P28223); assay: 5-hydroxytryptamine receptor 2A (HTR2A) small molecule agonists, cell-based qHTS assay (AID 1963587); also: nearly all actives have a fitted effect of over 30% in size
Summary of the method: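 HTR2A-CHO cells, plated 18 h at 37 C/5% CO2, dye-loaded 1 h at 37 C; compounds in DMSO added by pin tool (agonist mode). Intracellular calcium flux read as kinetic fluorescence on FDSS over 2 min at 1 s intervals.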

[15] = biological target: Muscarinic acetylcholine receptor M1 (Homo sapiens) (UniProt P11229); assay: Cholinergic receptor muscarinic 1 (CHRM1) small molecule agonists, cell-based qHTS assay (AID 1963589); also: nearly all actives have a fitted effect of over 35% in size
Summary of the method: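 Cells were plated and incubated 18 h at 37 C/5% CO2, loaded with calcium dye for 1 h at 37 C, then treated with compounds in DMSO. Fluorescence was recorded kinetically at 1 sec intervals.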

[16] = cAMP Responsive Elements (CRE) small molecule agonists, cell-based qHTS assay (AID 1963590)
Summary of the method: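 Cells carrying a CRE-driven beta-lactamase reporter (HEK 293T) are seeded, incubated overnight (18 h), and treated with test compounds for 3 h at 37 C; reporter activity is then detected with a FRET substrate after 2 h at room temperature.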

[17] = biological target: Beta-2 adrenergic receptor (Homo sapiens) (UniProt P07550); assay: Adrenergic beta2 receptor (ADRB2) small molecule agonists, cell-based qHTS assay (AID 1963593);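 also: CHO cells stably overexpressing human ADRB2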
Summary of the method: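 CHO cells stably over-expressing ADRB2 were plated overnight at 37C, then dosed with compounds plus a stimulation mix containing 100uM IBMX and 25uM Ro-20-1724 for 0.5hr at room temperature. cAMP was measured by HTRF competition, 1hr.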

[18] = biological target: Muscarinic acetylcholine receptor M1 (Homo sapiens) (UniProt P11229); assay: Cholinergic receptor muscarinic 1 (CHRM1) small molecule antagonists, cell-based qHTS assay (AID 1963588); also: nearly all actives have a fitted effect of over 40% in size
Summary of the method: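 Compounds were tested at 15 concentrations in three independent runs. Dye-loaded CHRM1-CHO cells were exposed 5 min at room temperature before stimulation by acetylcholine added at 50nM. Intracellular calcium was read kinetically on FDSS for 3 min.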

Measured: Potency

KiSS-1 receptor (Homo sapiens), sequence (Q969F8 whole entry, looked up): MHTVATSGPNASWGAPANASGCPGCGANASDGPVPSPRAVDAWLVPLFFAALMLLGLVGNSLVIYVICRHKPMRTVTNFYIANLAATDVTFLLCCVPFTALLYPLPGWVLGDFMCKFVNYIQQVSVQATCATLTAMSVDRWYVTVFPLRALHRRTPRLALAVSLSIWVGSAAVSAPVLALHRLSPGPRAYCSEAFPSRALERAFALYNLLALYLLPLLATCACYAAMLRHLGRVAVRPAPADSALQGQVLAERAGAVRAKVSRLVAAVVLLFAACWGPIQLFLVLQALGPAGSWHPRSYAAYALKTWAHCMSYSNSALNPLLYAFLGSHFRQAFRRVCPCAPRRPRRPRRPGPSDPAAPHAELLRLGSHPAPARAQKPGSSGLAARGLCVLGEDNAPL
Muscarinic acetylcholine receptor M1 (Homo sapiens), sequence (P11229 whole entry, looked up): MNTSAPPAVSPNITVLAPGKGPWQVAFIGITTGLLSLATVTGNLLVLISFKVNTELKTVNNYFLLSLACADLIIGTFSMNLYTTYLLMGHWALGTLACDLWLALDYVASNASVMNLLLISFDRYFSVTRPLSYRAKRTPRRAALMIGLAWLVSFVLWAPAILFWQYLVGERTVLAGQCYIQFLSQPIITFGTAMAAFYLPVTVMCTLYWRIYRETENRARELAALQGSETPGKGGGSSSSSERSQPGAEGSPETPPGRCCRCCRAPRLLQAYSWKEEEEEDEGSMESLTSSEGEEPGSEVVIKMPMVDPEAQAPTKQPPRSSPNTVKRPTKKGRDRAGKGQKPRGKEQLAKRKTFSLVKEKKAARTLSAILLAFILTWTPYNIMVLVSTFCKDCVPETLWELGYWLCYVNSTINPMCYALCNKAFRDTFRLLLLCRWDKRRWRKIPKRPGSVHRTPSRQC
Beta-2 adrenergic receptor (Homo sapiens), sequence (P07550 whole entry, looked up): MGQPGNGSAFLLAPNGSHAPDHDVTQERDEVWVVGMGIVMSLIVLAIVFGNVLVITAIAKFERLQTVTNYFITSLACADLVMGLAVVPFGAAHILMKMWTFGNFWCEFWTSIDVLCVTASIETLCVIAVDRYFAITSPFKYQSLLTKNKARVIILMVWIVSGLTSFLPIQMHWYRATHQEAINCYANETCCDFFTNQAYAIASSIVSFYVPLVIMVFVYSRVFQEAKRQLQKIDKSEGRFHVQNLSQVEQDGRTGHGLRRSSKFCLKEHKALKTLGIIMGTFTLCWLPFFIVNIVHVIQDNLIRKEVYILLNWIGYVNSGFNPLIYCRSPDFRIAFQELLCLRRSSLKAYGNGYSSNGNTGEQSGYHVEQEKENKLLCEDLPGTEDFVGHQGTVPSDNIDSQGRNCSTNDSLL
Gonadotropin-releasing hormone receptor (Homo sapiens), sequence (P30968 whole entry, looked up): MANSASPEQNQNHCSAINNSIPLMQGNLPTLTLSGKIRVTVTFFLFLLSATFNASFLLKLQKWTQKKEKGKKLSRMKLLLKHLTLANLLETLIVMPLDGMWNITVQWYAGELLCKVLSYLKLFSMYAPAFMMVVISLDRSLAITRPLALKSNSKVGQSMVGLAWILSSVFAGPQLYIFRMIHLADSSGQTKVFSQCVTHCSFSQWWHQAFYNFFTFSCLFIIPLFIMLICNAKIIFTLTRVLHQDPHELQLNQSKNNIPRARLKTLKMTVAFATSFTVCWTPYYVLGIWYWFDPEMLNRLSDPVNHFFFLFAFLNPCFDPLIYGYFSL
5-hydroxytryptamine receptor 2A (Homo sapiens), sequence (P28223 whole entry, looked up): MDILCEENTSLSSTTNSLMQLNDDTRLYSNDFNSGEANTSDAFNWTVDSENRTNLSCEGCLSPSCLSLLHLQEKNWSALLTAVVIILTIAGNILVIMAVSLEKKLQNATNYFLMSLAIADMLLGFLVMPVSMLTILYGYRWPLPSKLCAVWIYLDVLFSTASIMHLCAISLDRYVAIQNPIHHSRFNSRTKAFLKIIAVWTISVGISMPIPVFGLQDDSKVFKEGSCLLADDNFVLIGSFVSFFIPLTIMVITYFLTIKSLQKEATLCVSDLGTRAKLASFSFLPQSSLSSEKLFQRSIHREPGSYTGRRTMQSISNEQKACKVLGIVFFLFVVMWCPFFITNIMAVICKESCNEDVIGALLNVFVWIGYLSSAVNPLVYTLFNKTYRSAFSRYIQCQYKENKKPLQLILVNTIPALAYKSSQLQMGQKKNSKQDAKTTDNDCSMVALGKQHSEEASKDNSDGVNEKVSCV
D(2) dopamine receptor (Homo sapiens), sequence (P14416 whole entry, looked up): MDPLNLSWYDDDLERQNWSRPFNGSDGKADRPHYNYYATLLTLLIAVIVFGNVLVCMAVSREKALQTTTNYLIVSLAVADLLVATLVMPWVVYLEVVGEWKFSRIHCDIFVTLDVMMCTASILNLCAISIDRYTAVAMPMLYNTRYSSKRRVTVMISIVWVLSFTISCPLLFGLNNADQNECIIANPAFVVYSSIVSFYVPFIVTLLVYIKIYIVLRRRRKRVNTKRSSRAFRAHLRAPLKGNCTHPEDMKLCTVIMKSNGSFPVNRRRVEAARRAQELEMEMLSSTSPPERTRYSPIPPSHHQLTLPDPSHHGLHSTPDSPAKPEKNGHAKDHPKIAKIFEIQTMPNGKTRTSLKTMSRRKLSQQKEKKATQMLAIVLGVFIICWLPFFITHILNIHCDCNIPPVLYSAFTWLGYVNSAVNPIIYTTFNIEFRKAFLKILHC

O=C(O)c1cccnc1Nc1cccc(C(F)(F)F)c1
inactive: [1] | [3] | [4] | [5] | [6] | [7] | [8] | [9] | [10] | [11] | [12]
active: [2] 23.7 µM

Cc1ccc(Cl)c(Nc2ccccc2C(=O)O)c1Cl
inactive: [1] | [2] | [3] | [4] | [5] | [6] | [7] | [8] | [10] | [11] | [12]

CCCCCCCCCCCCCCCC(=O)OCC
inactive: [1] | [2] | [3] | [4] | [5] | [6] | [7] | [13] | [14] | [15] | [16] | [9] | [17] | [11] | [12]

CO/N=C(/C(=O)N[C@@H]1C(=O)N2C(C(=O)O)=C(Cn3nnc(C)n3)CS[C@H]12)c1csc(N)n1
inactive: [1] | [2] | [3] | [4] | [5] | [6] | [7] | [14] | [18] | [15] | [16] | [9] | [10] | [17] | [11]

N#Cc1nc(Cl)c(Cl)c(Cl)c1Cl
inactive: [3] | [4] | [5] | [13] | [14] | [18] | [15] | [10] | [11] | [12]
active: [1] 6.11 µM | [2] 2.43 µM | [6] 11.5 µM | [7] 36.3 µM

CCCCOc1ccc(CC(=O)NO)cc1
inactive: [1] | [2] | [3] | [4] | [5] | [6] | [7] | [13] | [18] | [15] | [16] | [10] | [17] | [11]

O=S(=O)(O)c1cc(O)c2ccc(Nc3ccccc3)cc2c1
inactive: [1] | [2] | [3] | [4] | [5] | [6] | [7] | [13] | [14] | [18] | [15] | [16] | [9] | [11] | [12]

CC[N+](C)(CC)CCOC(=O)C1c2ccccc2Oc2ccccc21
inactive: [1] | [2] | [3] | [4] | [5] | [6] | [7] | [14] | [15] | [16] | [9] | [10] | [11] | [12]

NCCNC(=O)c1ccc(Cl)cn1
inactive: [1] | [2] | [3] | [4] | [5] | [6] | [7] | [13] | [18] | [15] | [9] | [10] | [17] | [11] | [12]

NC(=O)c1cc[n+](CC2=C(C(=O)[O-])N3C(=O)[C@@H](NC(=O)Cc4cccs4)[C@H]3SC2)cc1
inactive: [1] | [2] | [3] | [4] | [5] | [6] | [7] | [13] | [14] | [18] | [15] | [16] | [9] | [10] | [12]

O=C1CCc2cc(OCCCCc3nnnn3C3CCCCC3)ccc2N1
inactive: [1] | [2] | [3] | [4] | [5] | [6] | [7] | [8] | [10] | [17] | [11]

Cc1cccc(NC(=S)N(C)C)c1
inactive: [1] | [2] | [3] | [4] | [5] | [6] | [7] | [13] | [14] | [18] | [16] | [9] | [10] | [17] | [11] | [12]

NC(=O)c1c(Cl)cccc1Cl
inactive: [1] | [2] | [3] | [4] | [5] | [6] | [7] | [13] | [14] | [18] | [15] | [16] | [9] | [10] | [17] | [12]

CC(=O)c1ccc2c(c1)Cc1ccccc1-2
inactive: [1] | [2] | [3] | [4] | [5] | [6] | [7] | [13] | [14] | [18] | [15] | [9] | [10] | [11] | [12]

CN(C)CCN(Cc1ccccc1)c1ccccn1
active: [13] 7.29 µM
inactive: [1] | [2] | [3] | [4] | [5] | [6] | [7] | [14] | [15] | [16] | [9] | [10] | [17] | [11] | [12]

O=C1CCCCC1C1CCCCC1 (configuration not stated)
inactive: [1] | [2] | [3] | [4] | [5] | [6] | [7] | [13] | [14] | [18] | [15] | [16] | [9] | [11] | [12]

CN(Cc1ccc(C(C)(C)C)cc1)Cc1cccc2ccccc12
active: [1] 11.9 µM
inactive: [2] | [3] | [4] | [5] | [6] | [7] | [8] | [9] | [10] | [17] | [11] | [12]
